Assay outcomes (PubChem)
The list is not random: actives were taken first. Their share in the collection is about 4.3%.
Wnt bcat act: Wnt/beta-catenin pathway activation. AID 743398. Wnt/beta-catenin reporter cell assay, activator, plate reader. hit rate 1.2% among 300,000. activation, % at 9.35 µM; in the data active = activation above about 30%, passing the limit was not always enough; inconclusive = no clear call, values can overlap the other calls
MITF TRPM1 HTS: MITF TRPM1 promoter activation in melanoma cells; SK-MEL-5 TRPM1-promoter luciferase, 24 h; % of positive control, neutral wells = 0; activation, % at 12.5 µM; hit rate 0.75% among 300,000; AID 588334;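 active = mean activation of at least 80% with every replicate also reaching 80%; inconclusive = mean reaches 80% but some replicate falls short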
HSF1 inhib: HSF1 inhibition; NIH3T3-HGL HSE-luciferase, MG132-induced, luminescence 8 h; stronger effect = lower value; activity change, negative = inhibition, % at 7.5 µM (by protocol); hit rate 0.77% among 300,000;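 active = more than half of replicate wells show activity change below -50%, luminescence cut by over half; inconclusive = some wells, but at most half, below -50%; inactive = no replicate well below -50%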;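 also: luciferase reports HSF-1 transcriptional activity via heat shock element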
esBAF inh: SWI/SNF esBAF complex inhibition; reporter increase, % at 12.5 µM; mouse ES cells, Bmi1-luciferase knock-in reporter, 24 h; 100% = twice the neutral-well signal; AID 602393; hit rate 2% among 350,000; in the data active = activation above about 40%; inconclusive = no clear call, values can overlap the other calls;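 also: a rise in the Bmi1 reporter signal indicates esBAF inhibition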
HSF1 activator: increases HSF-1 driven luciferase reporter signal. NIH3T3-HGL HSF-1 luciferase reporter, MG132, 8 h; 100% = twice DMSO control signal. activation, % at 9 µM. hit rate 1.7% among 300,000;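 active = mean replicate activation of at least 50% with a set share of replicates each reaching 50%; inconclusive = only one of those two conditions met; inactive = mean below 50% and too few replicates reaching it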
SMARCA2 activ: increases SMARCA2 function in MMTV reporter cells; MG213 cells, MMTV-luciferase reporter, dexamethasone, overnight; activation, % at 9.1 µM; hit rate 1% among 370,000; AID 652017; in the data active = activation above about 7.8%
SMARCA2 conf: SMARCA2 activation, confirmation screen | hit rate 30% among 3,500 | activation, % at 9.1 µM | MG213 cells, MMTV-luciferase with dexamethasone, luminescence, overnight; MG213 cells expressing E1A, Rb sequestered; DMSO wells 0%, reference activator 100% | shares compounds with SMARCA2 activ;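 active = activation above its plate's cutoff, the mean activation of tested wells plus 3 SD, cut at about 7.9% in these data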
VP16 Luc act: activates GAL4-VP16 luciferase, flagging SMARCA2 activator hits. shares compounds with SMARCA2 activ. HEK293 GAL4-VP16 pG5luc reporter, luciferase luminescence; scaled: DMSO wells 0%, SAHA wells 100%. activation, % at 9.1 µM. hit rate 41% among 3,500. AID 686939;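 active = activation above the solvent-only control well mean plus 3 SD, averaged across control plates, cut at about 5.2% in these data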
A number is an active result; – = inactive; ? = inconclusive; · = no result shown; ! = a repeat was not active.

SMILES	Wnt bcat act	MITF TRPM1 HTS	HSF1 inhib	esBAF inh	HSF1 activator	SMARCA2 activ	SMARCA2 conf	VP16 Luc act
O=Cc1ccc2noc(-c3ccc(Cl)cc3)c2c1	–	–	–	–	–	17.4	10.7	–
O=C(COC(=O)c1nc(Cl)c(Cl)c(Cl)c1Cl)NCc1ccccc1	–	–	·	–	·	20.7	53.3	–
Fc1ccc(-c2cnc(-c3cccs3)o2)cc1	33.6	–	–	–	–	9.2	10.2	5.4
O=C(C[C@@H]1CC[C@H]2[C@@H](COC[C@@H](O)CN2C(=O)c2ccncc2)O1)Nc1ccc(-c2ccccc2)cc1	·	·	·	–	·	·	·	·
O=C(Nc1cccc(C(F)(F)F)c1)C(=O)N1CCCCC1	–	–	–	–	–	9.5	–	–
Cn1cccc1/C=C1\SC(=Nc2cccc(O)c2)NC1=O	–	–	–	?	–	9.9	10.5	10.7
C=CCNC(=O)c1c(Br)cnn1-c1ccc(C)cc1	–	–	–	·	–	9.2	10.6	10.7
C[C@H]1CN([C@@H](C)CO)C(=O)c2cc(-c3ccc(F)cc3)cnc2O[C@H]1CN(C)C(=O)c1ccc(F)cc1	·	·	·	–	·	·	·	·
CCOC(=O)c1[nH]c(C)c(C(=O)c2ccc(C)cc2)c1C	·	–	–	–	–	–	·	·
O=C(NCCc1c[nH]c2ccccc12)c1cncc(Br)c1	–	–	–	–	–	–	·	·
C[C@@H]1CN([C@@H](C)CO)C(=O)CCCn2cc(nn2)CO[C@@H]1CN(C)Cc1ccc(Cl)c(Cl)c1	·	·	·	–	·	·	·	·
CC(=O)n1cc(/C=C2/N=C(c3ccccc3)OC2=O)c2ccccc21	–	–	–	–	–	8.2	–	–
O=C(Nc1nnc(CCc2ccccc2)s1)c1ccco1	–	–	–	–	–	–	·	·
CCC(=O)Nc1ccc2c(c1)C(=O)N(C)C[C@H](OC)[C@@H](C)CN(Cc1ccccc1F)[C@@H](C)CO2	·	·	·	–	·	·	·	·
O=C(N[C@@H]1CC[C@H](CC(=O)N2CCN(c3ccccc3)CC2)O[C@H]1CO)c1ccccc1	·	·	·	–	·	·	·	·
Cc1ccc(OCC(=O)Nc2sc3c(c2C#N)CC(C)(C)NC3(C)C)cc1	–	–	–	·	–	–	·	·
Cc1ccc(NC(=S)N/C(=N/S(=O)(=O)c2ccccc2)c2ccccc2)cc1	–	–	–	54.9	–	9.7!	–	5.8
Cc1ccc(NC(=O)c2ccccc2Cl)c(Cl)c1	–	86	–	–	–	13	11	5.5
CCn1c(C)cc(C(=O)COC(=O)c2cccnc2SC)c1C	–	–	·	52.8	·	11.4	8.0	8.5
COc1ccc(NC(=O)c2oc3ccccc3c2C)cn1	–	–	–	43	–	9.8	9.7	5.4
C=CCn1c(-c2ccccc2)c[nH]c1=S	43	–	–	64	–	13	–	6.0
CCC(C)[C@H](NC(=O)N1CCCCCC1)C(=O)O (stereo partly specified)	–	–	–	–	–	–	·	·
C[C@H](CO)N1C[C@H](C)[C@@H](CN(C)C(=O)Nc2ccc3c(c2)OCO3)OCc2ccccc2-c2c(n(C)c3ccccc23)C1=O	·	·	·	–	·	·	·	·
C[C@@H]1CCCCO[C@H](CN(C)Cc2ccncc2)[C@@H](C)CN([C@@H](C)CO)C(=O)c2cc(NC(=O)NC3CCCCC3)ccc2O1	·	·	·	–	·	·	·	·
CN(C)C(=O)N1CCN(c2nc(-c3ccccc3)cs2)CC1	–	·	–	–	–	11	–	5.9
CO[C@H]1CN(C)C(=O)c2ccc(NC(=O)c3cnccn3)cc2OC[C@@H](C)N(C)C[C@H]1C	·	·	·	–	·	·	·	·
CN1CCN(Cc2nc3ccccc3c(=O)n2Cc2nc(-c3ccc([N+](=O)[O-])cc3)cs2)CC1	·	–	–	·	–	17.2	43.8	–
O=C(Nc1ccccc1)N1CCCCN2[C@@H](CO)[C@@H](c3ccc(Br)cc3)[C@@H]2C1	·	·	·	–	·	·	·	·
